# Measured values from PubChem BioAssay (NCATS).
# Results filed as inconclusive are left out. Active and inactive are the calls of the source. Calls come from the whole dose curve; as a rule, active = well fitted curve in the direction sought with a large enough effect; inconclusive = small, poorly fitted or top-dose-only effect, or another doubt; inactive = no such curve, though single readings can be large; an effect the other way counts as inactive or inconclusive.
# System: Zika virus NS2B-NS3 protease (linked construct)
# Test: Primary screen NINDS Rhodamine qHTS for Zika virus inhibitors (AID 1347160); note: nearly all actives have a fitted effect of over 55% in size; note: potency is the fitted concentration of half-maximal effect; for activity change, negative = inhibition: % is set by controls: 0 for no effect and ±100 for the full control effect
# Conditions: purified NS2B-NS3 protease, Rhodamine110 substrate fluorescence; series mostly up to 57.1 µM; activity change, negative = inhibition: at the top concentration
# Summary of the method: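 Single-chain NS2B-NS3 protease, 25 nM, pH 8.0; compounds preincubated 15 min. Activity: Rhodamine110 release from 1.5 microM substrate over 15 min, room temperature, data fitted to 4-parameter Hill.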
Structure (SMILES),"activity change, negative = inhibition",Potency
COc1ccc2[nH]cc(CCN)c2c1,18.9% [at 112 µM] (inactive),
C[C@@]1(C(=O)O)CC[C@]2(C)CC[C@]3(C)C4=CC(=O)c5cc(O)c(O)cc5[C@]4(C)CC[C@@]3(C)[C@@H]2C1,,7.94 µM (active)
C=C(C)[C@H]1O[C@H]2CC[C@@]3(C)[C@@](O)(CC[C@H]4[C@@H]5OC(C)(C)[C@H]6C[C@@H]7C(=C)Cc8c(Cl)cc9[nH]c(c5c9c8[C@@]76O)[C@@]43C)[C@]23O[C@@H]3[C@H]1O,-9.91% [at 15.1 µM] (inactive),

# System: not listed separately
# Test: Confirmatory screen NINDS Rhodamine qHTS for Zika virus inhibitors (AID 1347161); note: potency is the fitted concentration of half-maximal effect; nearly all actives have a fitted effect of over 60% in size
# Conditions: purified enzyme assay, Rhodamine110 substrate fluorescence, 15 min; series mostly up to 38.1 µM; activity change, negative = inhibition: at the top concentration
# Summary of the method: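 Purified linked NS2B-NS3 protease (NS2B hydrophilic domain joined to NS3 protease by flexible linker), 25 nM in 10 mM Tris-HCl pH 8.0, 0.01% Tween 20. Compounds titrated, 15 min preincubation at room temperature; 1.5 microM Rhodamine110 substrate, FITC fluorescence change over 15 min.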
row,Structure (SMILES),Potency
1,O=c1ccc2[nH]cc(C3=CCNCC3)c2[nH]1,44.1 µM (active)
2,CC(=O)c1c(O)c(C)c(O)c(Cc2c(O)c3c(c(C(=O)/C=C/c4ccccc4)c2O)OC(C)(C)C=C3)c1O,17.8 µM (active)
3,C[C@@]1(C(=O)O)CC[C@]2(C)CC[C@]3(C)C4=CC(=O)c5cc(O)c(O)cc5[C@]4(C)CC[C@@]3(C)[C@@H]2C1,1.36 µM (active)

# Molecular target: Lysine-specific demethylase 5B (Homo sapiens) (UniProt Q9UGL1)
# Test: Optimization screen for KDM5B Histone Demethylases FDH coupled qHTS against the LOPAC library (AID 1347166); note: 0% is about no effect
# Conditions: KDM5B demethylation, FDH-coupled NADH fluorescence (FDH is formaldehyde dehydrogenase); series mostly up to 57.5 µM; activity, negative = inhibition: at the top concentration
# Summary of the method: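 KDM5BDeltaAP (200nM final) in 50mM HEPES pH 7.5, 0.01% Tween-20 was preincubated with compound for 10 min at room temperature. A substrate mix of 12.5uM H3K4Me3, 25uM a-ketoglutarate, ascorbate, Fe2+, NAD+ and formaldehyde dehydrogenase was then added. NADH fluorescence (340/450 nm) was read initially and after 30 min.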
# Lysine-specific demethylase 5B (Homo sapiens), sequence (Q9UGL1 whole entry, looked up): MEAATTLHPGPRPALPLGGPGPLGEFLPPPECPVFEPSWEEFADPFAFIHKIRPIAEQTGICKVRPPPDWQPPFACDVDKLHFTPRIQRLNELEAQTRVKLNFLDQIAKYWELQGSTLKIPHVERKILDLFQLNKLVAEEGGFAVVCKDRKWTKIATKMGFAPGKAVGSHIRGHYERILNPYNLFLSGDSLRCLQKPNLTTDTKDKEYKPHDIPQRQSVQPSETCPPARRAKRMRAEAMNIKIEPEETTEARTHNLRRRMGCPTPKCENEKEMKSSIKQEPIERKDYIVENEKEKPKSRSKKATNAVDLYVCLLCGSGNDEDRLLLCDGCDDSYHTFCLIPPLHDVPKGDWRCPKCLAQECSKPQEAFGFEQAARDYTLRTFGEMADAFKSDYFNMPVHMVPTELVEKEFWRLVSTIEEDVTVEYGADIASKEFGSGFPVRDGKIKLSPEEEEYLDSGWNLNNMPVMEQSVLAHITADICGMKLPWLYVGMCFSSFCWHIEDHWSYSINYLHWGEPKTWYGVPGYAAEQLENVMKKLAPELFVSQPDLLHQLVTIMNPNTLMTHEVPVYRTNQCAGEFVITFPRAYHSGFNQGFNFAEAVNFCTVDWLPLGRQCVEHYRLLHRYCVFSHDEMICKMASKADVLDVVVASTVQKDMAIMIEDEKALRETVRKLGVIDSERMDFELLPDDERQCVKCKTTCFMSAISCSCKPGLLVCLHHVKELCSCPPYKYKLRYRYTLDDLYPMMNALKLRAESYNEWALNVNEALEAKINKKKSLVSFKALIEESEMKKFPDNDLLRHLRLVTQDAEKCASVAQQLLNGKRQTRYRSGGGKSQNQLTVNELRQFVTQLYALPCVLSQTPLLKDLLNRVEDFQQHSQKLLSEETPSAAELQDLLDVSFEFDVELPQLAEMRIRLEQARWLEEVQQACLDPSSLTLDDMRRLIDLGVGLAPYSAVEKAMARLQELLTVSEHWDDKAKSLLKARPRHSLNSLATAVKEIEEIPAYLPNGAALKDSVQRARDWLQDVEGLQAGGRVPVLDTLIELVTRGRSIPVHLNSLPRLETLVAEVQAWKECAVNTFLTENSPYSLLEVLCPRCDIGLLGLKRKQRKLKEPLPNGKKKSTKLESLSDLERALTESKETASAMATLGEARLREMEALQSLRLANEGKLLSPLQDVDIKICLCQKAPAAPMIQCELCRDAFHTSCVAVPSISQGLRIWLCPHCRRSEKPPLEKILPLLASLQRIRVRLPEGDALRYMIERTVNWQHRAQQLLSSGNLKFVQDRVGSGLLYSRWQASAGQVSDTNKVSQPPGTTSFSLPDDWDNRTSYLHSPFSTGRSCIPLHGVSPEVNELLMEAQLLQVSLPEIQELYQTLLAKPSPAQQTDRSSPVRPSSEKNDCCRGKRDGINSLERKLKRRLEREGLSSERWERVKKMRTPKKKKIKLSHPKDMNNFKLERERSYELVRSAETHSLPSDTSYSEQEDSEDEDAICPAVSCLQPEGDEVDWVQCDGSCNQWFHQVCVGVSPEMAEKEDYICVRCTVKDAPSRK
row,Structure (SMILES),"activity, negative = inhibition"
1,NCC(CP(=O)(O)O)c1ccc(Cl)cc1 (centres undefined),-5.4% (inactive)
2,CO[C@H]1CC=C2CCN3CCC4=C(CC(=O)OC4)[C@]23C1,-9% (inactive)
3,NC(N)=NOCC[C@H](N)C(=O)O,3.04% (inactive)
4,C[N+](C)(C)CCOC(=O)CBr,-5.76% (inactive)
5,C[N+](C)(C)CC#CCN1CCCC1=O,-20.1% (inactive)
6,Nc1ccc(CCN2CCN(c3cccc(C(F)(F)F)c3)CC2)cc1,-16.2% (inactive)
7,CC(C)[C@@]1(NC(=O)[C@@H]2C[C@@H]3c4cccc5[nH]cc(c45)C[C@H]3N(C)C2)O[C@@]2(O)[C@@H]3CCCN3C(=O)[C@H](Cc3ccccc3)N2C1=O,6.95% (inactive)
8,CC(C)(C)c1cc(C=C(C#N)C#N)cc(C(C)(C)C)c1O,-23% (inactive)
9,C[N+](C)(C)CC#CCOC(=O)Nc1cccc(Cl)c1,-8.72% (inactive)
10,COc1ccc2[nH]cc(CCN)c2c1,-7.24% (inactive)
11,CC(N)Cc1c[nH]c2ccc(OCc3cccs3)cc12 (centres undefined),-4.33% (inactive)
12,C[N+]1(C)CCOC(O)(c2ccc(-c3ccc(C4(O)C[N+](C)(C)CCO4)cc3)cc2)C1 (centres undefined),-3.32% (inactive)
13,CN1C2CCC1CC(OC(c1ccccc1)c1ccccc1N)C2 (centres undefined),-3.43% (inactive)
14,CN(C(=O)Cc1ccc(Cl)c(Cl)c1)C(CN1CCCC1)c1cccc(OCC(=O)O)c1 (centres undefined),-7.66% (inactive)
15,CP(=O)(O)C1=CCNCC1,-7.18% (inactive)
16,CCCN(CCC)C1Cc2cc(OC)c(OC)cc2C1,-0.481% (inactive)
17,CC(Cc1ccc(OCC(=O)O)cc1)NCC(O)c1cccc(Cl)c1 (centres undefined),-3.07% (inactive)
18,CN1CCC(c2c[nH]c3ccc(O)cc23)CC1,-5.71% (inactive)
